Assay in all cases: pooled miR-30 sensor sort-seq; sequence = guide strand
Details in all cases: shRNA

The target of assay [1] is STK24.
The target in assay [2] is STK11.
Assay [3] concerns the target STAT5B.
The target in assay [4] is STARD3.
In assay [5] the target is STK32B.
In assay [6] the target is STRA6.
The target in assay [7] is STMN2.
Assay [8] addresses STRADB.
The target in assay [9] is STX12.
The target of assay [10] is SULT1A2.
Further: reference of the scale not given here.

In assay [1], TTGTGCTTCAATAACTCCTTAG displayed a sensor-assay potency score (higher = more potent) of -0.488.

In turn, TAACACATCCACCAGCTGGATG registered a sensor-assay potency score (higher = more potent) in [2] of -1.1.

TAATTGTAGATAAACACTGAGA showed a sensor-assay potency score (higher = more potent) in assay [1] of -0.826.

In assay [3], TATACTTCATCTTTTGGCCGAT gave a sensor-assay potency score (higher = more potent) of -0.0426.

As to TATAACACATCCACCAGCTGGA, the sensor-assay potency score (higher = more potent) in [2] came to 0.528.

Take TCTCGGATTGTGAAGATCCAGT: the sensor-assay potency score (higher = more potent) in [1] is -1.01.

Sequence TTGACTTGAAAAACCAGCTCAT registered a sensor-assay potency score (higher = more potent) in assay [3] of 0.235.

Take TTAGCAGTAGCAGACTCGCAGG: the sensor-assay potency score (higher = more potent) in [3] was -0.797.

Take TTTTTGTGCCGTAACCTCCTCA: in assay [2], the sensor-assay potency score (higher = more potent) is 0.218.

In assay [3], TAACTCATTCTCTGTGTCCTGC gave a sensor-assay potency score (higher = more potent) of 0.72.

Turning to TTAACACTTCCATCACACCGTC, the sensor-assay potency score (higher = more potent) in assay [3] is -0.414.

Regarding TTTCATCTTATTTCTGTCCAAG, in [1], the sensor-assay potency score (higher = more potent) is -0.728.

TGGACTGTCACACTGACTCAGC: the sensor-assay potency score (higher = more potent) in assay [1] is -1.39.

As for TATACAAATCTGTACACCCATC, in assay [1], the sensor-assay potency score (higher = more potent) was -1.31.

In the case of TGTCTTGTTCCACAGCACCATC, the sensor-assay potency score (higher = more potent) in [4] is -1.77.

As to TTGTTCAAGATCTCGCCACTGT, the sensor-assay potency score (higher = more potent) in assay [3] was determined as 0.132.

In turn, TAATATAGTAGCGATCTGGGTT showed a sensor-assay potency score (higher = more potent) in [1] of 0.44.

TTCTGAGTCACTGAATCTCAGG registered a sensor-assay potency score (higher = more potent) in [3] of -1.25.

In assay [1], TTCTAATAGATCTAGTGCGGAG came in with a sensor-assay potency score (higher = more potent) of -0.878.

With TTTAACACTTCCATCACACCGT, the sensor-assay potency score (higher = more potent) in assay [3] worked out at 0.122.

With TTCATTATTCTTCTCAAACTTC, the sensor-assay potency score (higher = more potent) in assay [4] is -0.376.

TCGCAACTTCTTCTTCTTGAGG showed a sensor-assay potency score (higher = more potent) in assay [2] of -1.45.

The sequence ATCAGCTGACAGAAGTACCCGT showed a sensor-assay potency score (higher = more potent) in assay [2] of -0.0103.

Take TTTCTCTTAATATAGTAGCGAT: the sensor-assay potency score (higher = more potent) in assay [1] is -0.861.

Consider TTTAGCAGTAGCAGACTCGCAG, for which the sensor-assay potency score (higher = more potent) in [3] stood at 0.175.

TTCCACAGCACCATCCTCTCGG yielded a sensor-assay potency score (higher = more potent) in [4] of 0.506.

As for TTCGCAACTTCTTCTTCTTGAG, in [2], the sensor-assay potency score (higher = more potent) is -0.46.

Take TACATATGGACTGTCACACTGA: the sensor-assay potency score (higher = more potent) in assay [1] turned out to be 0.632.

Take TCAGCTGACAGAAGTACCCGTG: the sensor-assay potency score (higher = more potent) in assay [2] was determined as 0.17.

As for TTCTCAATGATGAACGTGCTGG, the sensor-assay potency score (higher = more potent) in [3] is -0.64.

Sequence TCTTCTTGAGGATCTTGACGGC had a sensor-assay potency score (higher = more potent) in assay [2] of -0.46.

TTGTTCCACAGCACCATCCTCT registered a sensor-assay potency score (higher = more potent) in assay [4] of -0.73.

As to TTGGCTTCTCGGACCAACCTCT, the sensor-assay potency score (higher = more potent) in assay [3] is -0.339.

In the case of TTCTTCTTGAGGATCTTGACGG, the sensor-assay potency score (higher = more potent) in assay [2] is -0.484.

Regarding TTTGCCAATCGCTTCTTCTTTT, in assay [5], the sensor-assay potency score (higher = more potent) is -0.852.

Take TAACACTTCCATCACACCGTCA: the sensor-assay potency score (higher = more potent) in assay [3] was -0.288.

Sequence TTTCTGCTTCTCTTCGTTGTAT came in with a sensor-assay potency score (higher = more potent) in assay [2] of 0.0401.

For the sequence TACATTTTCTGCTTCTCTTCGT, the sensor-assay potency score (higher = more potent) in [2] worked out at 0.646.

In assay [2], TTCGTTGTATAACACATCCACC registered a sensor-assay potency score (higher = more potent) of -1.02.

In [6], TAGGCACTGAAGCTCATCCAAC gave a sensor-assay potency score (higher = more potent) of -1.34.

In turn, TTGTCTGGCTTGATGTCTCTGT had a sensor-assay potency score (higher = more potent) in [5] of 0.0607.

Consider TTTGCTTCACTTCCATATCATC, for which, in assay [7], the sensor-assay potency score (higher = more potent) is -1.64.

For the sequence TTTCGGTACGTGTAGTAGCCGG, the sensor-assay potency score (higher = more potent) in assay [6] is -0.648.

Sequence TTCTGCTCCTTTCACTACCGTC registered a sensor-assay potency score (higher = more potent) in [5] of -0.907.

In assay [7], TTGGAGAAGCTAAAGTTCGTGG showed a sensor-assay potency score (higher = more potent) of -0.769.

TAGATGCAGTGTCTCAAGCAGA: the sensor-assay potency score (higher = more potent) in assay [6] was -0.804.

On to TAATGTGAACATGTCCGTGTTC, for which, in [5], the sensor-assay potency score (higher = more potent) was -0.137.

TTGCATGATCTGCAGCTCCCGG displayed a sensor-assay potency score (higher = more potent) in [5] of -1.07.

As for TCAATCTTCAAGAAGTTTCGGT, the sensor-assay potency score (higher = more potent) in assay [6] was 0.639.

As for TTTCTTAGTGTCTCGCTTCTGC, the sensor-assay potency score (higher = more potent) in [5] was 0.225.

In turn, AACAGTCCCAGTATCTTCCAGG yielded a sensor-assay potency score (higher = more potent) in assay [6] of -0.995.

TTTTCCTCCGCCATCTTGCTGA came in with a sensor-assay potency score (higher = more potent) in [7] of -0.369.

For the sequence ATCATCGTAAGTATAGATGTTG, the sensor-assay potency score (higher = more potent) in assay [7] was -0.449.

For the sequence TTCTGAAGGACTTCTCGCTCGT, in assay [7], the sensor-assay potency score (higher = more potent) was 0.283.

Turning to TGTAGCTGAAAGCACCAGCTTC, the sensor-assay potency score (higher = more potent) in assay [6] was -0.655.

In the case of TTTCTTTCTCCAGAACCCCTGC, the sensor-assay potency score (higher = more potent) in assay [6] is -0.557.

In the case of TAAGTATAGATGTTGATGTTGC, the sensor-assay potency score (higher = more potent) in [7] is -0.111.

In turn, AACATGTCCGTGTTCATCCAGC registered a sensor-assay potency score (higher = more potent) in [5] of -0.285.

TTCTTGAACACCGCGTCCCAGT: the sensor-assay potency score (higher = more potent) in [5] is -0.825.

Turning to TTCACTTCCATATCATCGTAAG, the sensor-assay potency score (higher = more potent) in [7] was -0.831.

As for TTCTTCTTTCCTCTGCAGCCTC, the sensor-assay potency score (higher = more potent) in assay [7] was -0.81.

In assay [8], TTGCAAACAGAGCTGTACCAAG gave a sensor-assay potency score (higher = more potent) of -0.672.

For TAGTGTCTCGCTTCTGCACGAT, the sensor-assay potency score (higher = more potent) in [5] is -0.331.

In turn, TTCCTCAGAGTAGCTGCTCTGC had a sensor-assay potency score (higher = more potent) in assay [6] of -1.09.

As for TTGATTTGCTTCACTTCCATAT, the sensor-assay potency score (higher = more potent) in [7] was -0.805.

TAGTACTTGTAGATCTTGGGCA had a sensor-assay potency score (higher = more potent) in [6] of 0.389.

In assay [7], TTTCTTCTGGATCTCCTCCAGG yielded a sensor-assay potency score (higher = more potent) of -0.912.

Turning to TGAGATGTAGCACACTTCCAGA, the sensor-assay potency score (higher = more potent) in assay [6] was -1.21.

In turn, TTGGATTCTAGAATCATCTCTT had a sensor-assay potency score (higher = more potent) in [5] of 0.951.

In the case of TAATCGGTCACTATTTACTGTG, the sensor-assay potency score (higher = more potent) in [8] was -0.781.

As for TTCCATTTTCAGGATCAGCTTT, the sensor-assay potency score (higher = more potent) in assay [7] is -0.67.

In assay [5], TTCACTACCGTCGCTATGTTGA came in with a sensor-assay potency score (higher = more potent) of -0.4.

In [8], TCTGACTTCACATTATACCCAT gave a sensor-assay potency score (higher = more potent) of 0.302.

In turn, TAGATTAGTAATTCTGATGTTT returned a sensor-assay potency score (higher = more potent) in assay [8] of 0.0372.

For TAATAGCAGCTAGATTAGCCTC, the sensor-assay potency score (higher = more potent) in assay [7] is -0.915.

Take TGTAATGTGAACATGTCCGTGT: the sensor-assay potency score (higher = more potent) in assay [5] was 1.03.

TTCGGTACGTGTAGTAGCCGGG: the sensor-assay potency score (higher = more potent) in assay [6] is -0.203.

In the case of TTGGAGGTGTGGTAGCTGCTTC, the sensor-assay potency score (higher = more potent) in [6] is -0.709.

As for AAATATCTGATTGACATCCAAA, the sensor-assay potency score (higher = more potent) in assay [9] is -1.28.

As for TTGAGTCCTGCTTAGTTCCTAG, in assay [9], the sensor-assay potency score (higher = more potent) was -0.155.

On to ACCCATAGGACACTTCTCCAGC, for which, in assay [10], the sensor-assay potency score (higher = more potent) is -2.4.

Consider TGAGGTCCACAGTCTCCTCTGG, for which the sensor-assay potency score (higher = more potent) in assay [10] was -0.796.

TTATTCTGGAGCCTCTTGGTCA came in with a sensor-assay potency score (higher = more potent) in assay [10] of -0.61.

ATGAGGTCCACAGTCTCCTCTG: in [10], the sensor-assay potency score (higher = more potent) was -1.

The values are drawn from the OligoGym collection.
